The source of these data is PubChem BioAssay AID2685 (National Center for Advancing Translational Sciences (NCATS), 2010).

Out of some 320,000 compounds screened, about 2,100 (0.66%) were called active. Inconclusive results (about 53%) are left out. Calls come from the whole dose curve; as a rule, active = well fitted inhibition curve with a large enough effect in the signal ratio, with a control signal flat (not every such curve was filed as active); inconclusive = small, poorly fitted or top-dose-only effect, or effect the other way, or a change in a side signal; inactive = flat fitted curve, though single readings scatter; the % refers to the signal ratio. The entries come from a sample that favours actives as a whole.
Potency is the fitted concentration of half-maximal effect.

The nature of the experiment: qHTS Assay for Lipid Storage Modulators in Drosophila S3 Cells.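 For cell number change: cells counted by Cell Tracker Red CMTPX staining in the red channel.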 For lipid storage change, negative = inhibition: % is set by controls: 0 for no effect and ±100 for the full control effect. The conditions noted are these: BODIPY lipid droplet fluorescence, 18-24 h, cells fed with added oleic acid; cell number change: measured here: cell count max response; series mostly up to 46.1 µM; lipid storage change, negative = inhibition: at the top concentration. The method, boiled down: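 Drosophila S3 cells loaded with oleic acid (400 uM, as added) and compounds at several concentrations; lipid droplets imaged by 488-nm laser-scanning cytometry, 500–530 nm intensity and object ratio to cell channel. Percent activity normalized to 20 uM Triacsin C.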
(In general: Quantitative high-throughput screening tests each substance at several concentrations.)
As for `CC1Sc2ccc(S(=O)(=O)NCCc3ccc(S(N)(=O)=O)cc3)cc2NC1=O` (stereo not drawn), the Potency is 2.59 µM (active) and the cell number change was -0.885%.
In the case of `O=C(CBr)Nc1c2c(nn1-c1ccccc1)CSC2`, the result was inactive and the cell number change was 23.5%.
As to `Cc1csc(NC(=O)CCS(=O)(=O)c2ccc(Br)cc2)n1`, the compound was classed as inactive.
As for `CC(=O)Nc1ccc2c(c1)nc(CCN1CCN(c3ccccn3)CC1)n2C`, the “lipid storage change, negative = inhibition” value is 25.6% (inactive) and the cell number change is -2.13%.
With `CCc1nnc(SCC(=O)Nc2nccs2)n1CC`, the “lipid storage change, negative = inhibition” value was 2.94% (inactive) and the cell number change is 1.52%.
Consider `CCN(CC)C(=O)c1ccc2nc(-c3ccccc3)c(-c3ccccc3)nc2c1`, for which the “lipid storage change, negative = inhibition” value was 15.6% (inactive) and the cell number change was -0.854%.
For `Cc1occc1C(=O)N/N=C/c1sc(N2CCOCC2)nc1-c1ccccc1`, the “lipid storage change, negative = inhibition” value was -6.96% (inactive) and the cell number change is -21.3%.
Take `O=S(=O)(c1ccc(Oc2ccccc2)cc1)N1CCOCC1`: the outcome was inactive.
For `CSc1nc(C)c(Cl)c(C)c1C#N`, the “lipid storage change, negative = inhibition” value is 10.8% (inactive) and the cell number change turned out to be -6.02%.
For `CC1CCN(c2cc(C#N)c(C#N)cc2[N+](=O)[O-])CC1`, the Potency is 23.1 µM (active) and the cell number change was 0.344%.
For `CN(C)CC(=O)Nc1ccc2cn[nH]c2c1`, the “lipid storage change, negative = inhibition” value was 0.452% (inactive) and the cell number change stood at -1.8%.
Take `CCOC(=O)N1CCN(C(=O)CN(c2ccccc2OC)S(=O)(=O)c2ccc(C)cc2)CC1`: the call was inactive.
In the case of `CCN(CC)c1ccc(/C=C2/C(=O)ON=C2C)cc1`, the Potency is 9.2 µM (active) and the cell number change is -20.6%.
On to `COC(CNC(=O)c1ccc(N2CCC3(CC2)OCCO3)c([N+](=O)[O-])c1)OC`, for which the “lipid storage change, negative = inhibition” value was -23.4% (inactive) and the cell number change is -9.81%.
Consider `COC(=O)[C@@H](NC(=O)NC1CCCCC1C)C(C)C` (stereo partly drawn), for which the “lipid storage change, negative = inhibition” value was 11.5% (inactive) and the cell number change was found to be 5.72%.
For `CCOC(=O)N1CCN(CC(O)c2c[nH]c3ccccc23)CC1` (stereo not drawn) the same measures were 1.13% (inactive) and 14.4%.
Regarding `CCC(C)n1[nH]c(=O)cc1N` (stereo not drawn), the “lipid storage change, negative = inhibition” value was -1.97% (inactive) and the cell number change is 5.9%.
`Cc1ccc(S(=O)(=O)N2CCN(C(=O)CNC(=O)c3sc4ccccc4c3Cl)CC2)cc1`: the call was inactive.
For the compound `O=C(CCC1COc2ccccc2O1)NCC1COc2ccccc2O1` (stereo not drawn), the “lipid storage change, negative = inhibition” value is 10.9% (inactive) and the cell number change is 8.2%.
For `CC(C)(C)N(Cc1ccccc1)C(=O)COC(=O)c1cccc([N+](=O)[O-])c1` the same measures were 24.6% (inactive) and 17.2%.
For `Fc1cccc(Cl)c1Cn1nnc2c(NCc3ccccn3)ncnc21`, in that order: -4.63% (inactive) and -17.4%.
For the compound `CCCOc1ccc(N2C(=O)CC(N3CCN(c4ccc([N+](=O)[O-])cc4)CC3)C2=O)cc1` (stereo not drawn), the Potency is 2.31 µM (active) and the cell number change is 5.5%.
Turning to `O=C(Nc1cccc(NC(=O)c2cccc(F)c2)n1)c1cccc(F)c1`, the Potency is 6.51 µM (active).
With `O=C(OC1CCOC1=O)c1cc(-c2cccc(Br)c2)nc2ccccc12` (stereo not drawn), the “lipid storage change, negative = inhibition” value was 4.32% (inactive) and the cell number change was 21.7%.
With `COC(=O)C(NC(=O)c1ccccc1Cl)(Nc1ncc(S(=O)(=O)c2ccc([N+](=O)[O-])cc2)s1)C(F)(F)F` (stereo not drawn), the Potency is 20.6 µM (active) and the cell number change was 9.68%.
With `CC(C)NC(=O)C(OC(=O)c1ccccc1)C(OC(=O)c1ccccc1)C(=O)O` (stereo not drawn), the “lipid storage change, negative = inhibition” value is 7.13% (inactive) and the cell number change was found to be 7.86%.
For the compound `O=C(NN1CCOCC1)c1cc(-c2ccc(Br)s2)nc2ccccc12`, the “lipid storage change, negative = inhibition” value is 9.94% (inactive) and the cell number change is 18.5%.
Take `COc1ccc(CCN(C)C(=O)c2cc(=O)c3ccccc3o2)cc1OC`: the Potency is 0.731 µM (active) and the cell number change is -2.86%.
In the case of `Cc1cccc(OC2CCN(Cc3c(C(=O)N4CCCC4)nc4ccccn34)CC2)c1`, the compound was classed as inactive and the cell number change was determined as 17.9%.
`CCOC(=O)N1CCN(C(=O)CCCCCn2c(=S)[nH]c3ccsc3c2=O)CC1`: the compound was called inactive and the cell number change is 6.09%.
Take `Cc1cccc(C)c1NC(=O)CS(=O)CC(=O)NCC1OCCc2ccccc21` (stereo not drawn): the “lipid storage change, negative = inhibition” value is -1.05% (inactive) and the cell number change was 9.92%.
Consider `COc1cc(N)c(Br)cc1C(=O)O`, for which the “lipid storage change, negative = inhibition” value was 9.6% (inactive).
As for `NC(=NCCc1ccccc1)NS(=O)(=O)c1cccs1`, the “lipid storage change, negative = inhibition” value is -3.21% (inactive) and the cell number change was -0.301%.
For `COc1ccc(-c2c3c(=O)n(C)c(=O)n(C)c3cn2-c2ccccc2O)cc1` the same measures were -3.76% (inactive) and 9.81%.
Turning to `COC(=O)CCCCCN1C(=O)NC(c2ccccc2)C(C(=O)OCc2ccccc2)=C1C` (stereo not drawn), the “lipid storage change, negative = inhibition” value was 13.9% (inactive) and the cell number change was 10%.
Consider `CCn1c(SCc2cc(=O)n3ccsc3n2)nc2ccccc21`, for which the “lipid storage change, negative = inhibition” value was 4.55% (inactive) and the cell number change stood at 0.881%.
For `Cc1onc(-c2ccccc2)c1C(=O)N/N=C/c1ccc(Br)cc1`, in that order: 24.8% (inactive) and 8.96%.
Regarding `CC(=O)Nc1ccc(S(=O)(=O)N(C#N)c2nc(N(C)C)nc(N(C)C)n2)cc1`, the “lipid storage change, negative = inhibition” value was 0.237% (inactive) and the cell number change stood at -23%.
`COC(=O)C1=NN(C(C)(C)CC(C)=O)C2C(=O)N(C3CCCCC3)C(=O)C12` (stereo not drawn): the “lipid storage change, negative = inhibition” value was -1.51% (inactive) and the cell number change was -0.806%.
As to `COc1ccc2c(COC(=O)CNS(=O)(=O)c3ccc(C)c(C)c3)cc(=O)oc2c1`, the call was inactive.
In the case of `CN(C(=O)/C=C/c1ccc([N+](=O)[O-])s1)c1ccccc1`, the “lipid storage change, negative = inhibition” value is -2.6% (inactive) and the cell number change is 5.5%.
For `Cc1nn(C)cc1C(C(=O)NC1CCCCC1)N(CCc1ccccc1)C(=O)c1cnccn1` (stereo not drawn) the same measures were 26.4% (inactive) and 19.3%.
In the case of `N#C/C(=C/c1ccc(-c2ccccc2)o1)c1nc(-c2cccs2)cs1`, the Potency was 5.8 µM (active) and the cell number change is 20.9%.
Consider `CCOC(=O)c1c(S(=O)(=O)NCC(=O)Nc2ccc(OC)cc2)c(C)n(C)c1C`, for which the “lipid storage change, negative = inhibition” value is 23.4% (inactive).
Regarding `CN(CC(=O)NCCN1CCN(Cc2ccccc2)CC1)S(=O)(=O)c1cccc2nsnc12`, the “lipid storage change, negative = inhibition” value is -4.25% (inactive) and the cell number change was determined as 3.2%.
On to `COc1ccc(CNC(=O)CN2C(=O)NC(C)(c3ccc(C(C)(C)C)cc3)C2=O)cc1` (stereo not drawn), for which the call was inactive and the cell number change is 5.69%.
For `COc1ccc(COC(=O)C2CC(=O)N(Cc3ccc(C)cc3)C2)cc1` (stereo not drawn), in that order: “inactive [at 0.369 µM]” and -16.1%.
For the compound `CC(NC(=O)c1ccccc1NC(=O)CN1CCN(c2ccccc2O)CC1)c1ccccc1` (stereo not drawn), the Potency is 8.2 µM (active) and the cell number change was 14.4%.
